The source made the active and inactive calls.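 How the source made its calls: active means GFP response above 150% of the DMSO level; inconclusive means fewer than 70 events counted for a yeast strain; inactive means the rest.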
Assay: AGP1-GFP expression modulators, hit retest, confirmation, cell-based, flow cytometry, S. cerevisiae, cherry picks (AID 2273);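 further: median GFP channel fluorescence over the whole cell population gate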
Details: S. cerevisiae AGP1-GFP strain, 3 h, at 10 µM

GFP response, % of DMSO, inactive:
N/C(=N\OC(=O)c1ccc(Cl)cc1Cl)c1ccccc1 80.1%, CCCCNC(=O)c1cc2c(=O)n3cccc(C)c3nc2n(Cc2ccncc2)c1=N 102%, CC(OC(=O)c1cccs1)C(=O)Nc1nc(-c2ccccc2)cs1 (stereo not drawn) 94.9%, Cc1ccc2c(c1)C1CN(C)CCC1N2C(=O)c1ccc(Cl)c(S(=O)(=O)N2CCOCC2)c1 (stereo not drawn) 102%, Fc1ccc(C2Nc3cccc4cccc(c34)N2)cc1 95.4%, COc1ccccc1/C=C/C(=O)c1ccc(Cl)cc1 98.9%, O=C(O)CSC1CC(=O)N(c2ccc(Cl)cc2)C1=O (stereo not drawn) 97.3%, CCN(CC)CCCN(C(=O)c1cccs1)c1nc(-c2ccc(OC)cc2)cs1 98%, Cc1nc2ccc(Br)cn2c1NC(C)(C)C 97.6%, CC(C)(C)C(=O)NC(=S)NNC(=O)c1sc2ccccc2c1Cl 137%, Cc1cccc(N=c2oc3cc(O)ccc3cc2C(N)=O)c1 102%, CCC(=O)OCCNc1cc(Sc2nc3ccccc3s2)c2nonc2c1[N+](=O)[O-] 124%, O=C(NOC(=O)c1ccccc1)c1ccccc1 88.2%, CN(C)CCCN(C(=O)c1cccs1)c1nc(-c2ccccc2)cs1 100%

Assay: modulators of CIT2-GFP expression in yeast, confirmation, S. cerevisiae, GFP fusion, cherry picks, mother/daughter gates (AID 2274)
Details: S. cerevisiae CIT2-GFP strain, flow cytometry, 3 h; at 10 µM; hits give high values

GFP response, % of DMSO, active:
N/C(=N\OC(=O)c1ccc(Cl)cc1Cl)c1ccccc1 151%

GFP response, % of DMSO, inactive:
CCCCNC(=O)c1cc2c(=O)n3cccc(C)c3nc2n(Cc2ccncc2)c1=N 104%, CC(OC(=O)c1cccs1)C(=O)Nc1nc(-c2ccccc2)cs1 (stereo not drawn) 101%, Cc1ccc2c(c1)C1CN(C)CCC1N2C(=O)c1ccc(Cl)c(S(=O)(=O)N2CCOCC2)c1 (stereo not drawn) 112%, Fc1ccc(C2Nc3cccc4cccc(c34)N2)cc1 97.8%, COc1ccccc1/C=C/C(=O)c1ccc(Cl)cc1 103%, O=C(O)CSC1CC(=O)N(c2ccc(Cl)cc2)C1=O (stereo not drawn) 104%, CCN(CC)CCCN(C(=O)c1cccs1)c1nc(-c2ccc(OC)cc2)cs1 107%, Cc1nc2ccc(Br)cn2c1NC(C)(C)C 102%, CC(C)(C)C(=O)NC(=S)NNC(=O)c1sc2ccccc2c1Cl 106%, Cc1cccc(N=c2oc3cc(O)ccc3cc2C(N)=O)c1 108%, CCC(=O)OCCNc1cc(Sc2nc3ccccc3s2)c2nonc2c1[N+](=O)[O-] 80.8%, O=C(NOC(=O)c1ccccc1)c1ccccc1 113%, CN(C)CCCN(C(=O)c1cccs1)c1nc(-c2ccccc2)cs1 101%

Source: PubChem BioAssay
